Results from PubChem BioAssay (Tox21).
Records with an inconclusive call do not appear. Activity calls are given as the source filed them. The call rests on the fitted dose curve; in most records, active means well fitted activation curve with a large enough effect in the signal ratio in the repeat runs (not every such curve was filed as active); inconclusive means weak or mixed curves; inactive means flat fitted curve, though single readings scatter; the % refers to the signal ratio.

Experiment: qHTS assay to identify small molecule agonists of the TGF-beta/Smad signaling pathway (AID 1346859)
Details: SBE-bla HEK293T, TGF-beta/Smad beta-lactamase reporter, 5 h; series mostly up to 76.8 µM; activation: at the top concentration
Excerpt: U.S. Tox21 Program National Center for Advancing Translational Sciences [NCATS] NIH Chemical Genomics Center [NCGC] U.S. Environmental Protection Agency [EPA] National Institutes of Environmental Health Sciences [NIEHS] National Toxicology Program [NTP] U.S. Food and Drug Administration [FDA] Tox21 Assay Overview: Transforming growth factor beta (TGF-beta) superfamily consists of a large number of structurally related dimeric proteins that act as hormones or local mediators in regulating a wide range of biological functions. This superfamily includes TGF-betas themselves, the bone morphogenetic proteins (BMPs) and the activins. These ligands induce oligomerization of serine/threonine receptor kinases and phosphorylate the cytoplasmic signaling molecules of Smad protein family. CellSensor SBE-bla HEK 293T cell line (Life Technologies, Carlsbad, CA), responsive to TGF-beta was used to screen Tox21 10K compound library for identification of agonists/antagonists of the Smad signaling pathway. This cell line contains a beta-lactamase reporter gene under control of the Smad binding element (SBE) stably integrated into HEK 293T cells.
Tox21 Assay Protocol Summary: SBE-bla HEK 293T cells were dispensed at 4,000/well in 6 uL of assay medium into black wall/clear-bottom 1536-well plates using a Multidrop Combi (ThermoFisher Scientific, Waltham, MA) dispenser. After the assay plates were incubated at 37 C and 5% CO2 for an overnight, 23 nL of compounds dissolved in DMSO, positive controls or DMSO only was transferred to the assay plate by a Pintool station (Kalypsys, San Diego, CA). The assay plates were incubated at 37 C and 5% CO2 for 5 hr. One uL of LiveBLAzer B/G FRET substrate (Life Technologies) was added using a Flying Reagent Dispenser (Aurora Discovery, San Diego, CA) and the plates were incubated at room temperature for 2 hr. Fluorescence intensity (405 nm excitation, 460 nm and 530 nm emissions) was measured using an Envision plate reader (PerkinElmer, Shelton, CT).
On the % scale 0 is the no-effect control and ±100 the full control effect.

| SMILES | outcome | activation |
| --- | --- | --- |
| Cc1ccc(N)c(C)c1 | inactive | – |
| CC(C)C1(C)N=C(c2ncccc2C(=O)O)NC1=O (stereo not given) | – | -1.21% (inactive) |
| Clc1ccc2ccccc2c1 | – | 0.727% (inactive) |
| CC1(C)[C@H](C(=O)O[C@H](C#N)c2cccc(Oc3ccccc3)c2)[C@@H]1C=C(Br)Br | inactive | – |
| C[C@]12CC[C@H]3[C@@H](CCC4=CC(=O)CC[C@@H]43)[C@@H]1CC[C@@H]2OC(=O)CCc1ccccc1 | – | -6.44% [at 35.3 µM] (inactive) |
| CCCCCCCCCCCCN(C)C | – | -0.992% (inactive) |
| CCCCC(CC)CO[N+](=O)[O-] (stereo not given) | – | -0.0429% (inactive) |
| OCCCl | – | 0.58% (inactive) |
| O=C(CCl)CCl | inactive | – |
| O=P(OCC(Br)CBr)(OCC(Br)CBr)OCC(Br)CBr (stereo not given) | inactive | – |
| O=C1c2ccccc2C(=O)N1SC(Cl)(Cl)Cl | inactive | – |
| Cc1nc2ccccc2c(=O)n1-c1ccccc1Cl | – | -1.62% (inactive) |
| OC[P+](CO)(CO)CO | inactive | – |
| C=CC(C)(CCC=C(C)C)OC(=O)c1ccccc1N (stereo not given) | – | 0.739% (inactive) |
| O=C(NCNC(=O)NC1C(=O)NC(=O)N1CO)NC1C(=O)NC(=O)N1CO (stereo not given) | – | 0.653% (inactive) |
| NC(=S)c1c(Cl)cccc1Cl | – | 1.25% (inactive) |
| CCC1(CCC(C)C)C(=O)NC(=O)NC1=O | – | 1.86% (inactive) |
| COc1ccccc1N1CCNCC1 | – | 1.79% [at 35.3 µM] (inactive) |
| C[C@H](N)[C@H](O)c1ccc(O)c(O)c1 | – | 0.156% [at 35.3 µM] (inactive) |
| CCC1(CC)C(=O)NC(=O)NC1=O | – | 0.545% [at 35.3 µM] (inactive) |

| SMILES | outcome | activation |
| --- | --- | --- |
| C[C@H]1O[C@H](OC2[C@@H](O)[C@@H](O)C(O)[C@H](O)[C@H]2O)[C@@H](N)C[C@@H]1N=C(N)C(=O)O (stereo not given in full) | – | 2.82% (inactive) |
| Cc1nnc(-c2ccccc2)c(=O)n1N | – | -0.301% (inactive) |
| CC(C)(C)NCC(O)c1ccccc1Cl (stereo not given) | – | 0.888% [at 35.3 µM] (inactive) |
| CC(Oc1cc(Cl)c(Cl)cc1Cl)C(=O)O (stereo not given) | – | -11.2% (inactive) |
| CC(C)(c1ccccc1)c1cc(-n2nc3ccccc3n2)c(O)c(C(C)(C)c2ccccc2)c1 | – | 0.534% [at 35.3 µM] (inactive) |
| Cc1ccccc1 | – | 1.15% (inactive) |
| CCOC(C(=O)OCCN(C)C)(c1ccccc1)c1ccccc1 | – | 0.0831% [at 35.3 µM] (inactive) |
| O=C=NC1CCCCC1 | – | -0.263% (inactive) |
| O=C(O)c1cc(I)cc(I)c1I | – | -2.03% (inactive) |
| O=[N+]([O-])O[C@H]1CO[C@H]2[C@@H]1OC[C@H]2O[N+](=O)[O-] | – | -0.29% [at 35.3 µM] (inactive) |
| CCCCCBr | – | 1.36% (inactive) |
| Oc1cccc(Cl)c1 | – | -2.26% (inactive) |
| Nc1cccc2ccccc12 | inactive | – |
| C1CCNCC1 | – | -6.51% (inactive) |
| Nc1c(Br)cc(Br)c2c1C(=O)c1ccccc1C2=O | – | -5.21% [at 15.8 µM] (inactive) |
| N#CC(C#N)=Cc1ccc(O)c(O)c1 | – | 0.159% [at 35.3 µM] (inactive) |
| CC(C)(C)N(NC(=O)c1ccc(Cl)cc1)C(=O)c1ccccc1 | – | -3.45% (inactive) |
| NCCc1cc(O)c(O)cc1O | – | -0.265% [at 35.3 µM] (inactive) |
| CC(=O)OC(c1ccccc1)C(Cl)(Cl)Cl (stereo not given) | – | 0.24% (inactive) |
| O=C(O)C(Cl)(Cl)Br | – | 3.5% (inactive) |
